From ChEMBL document CHEMBL3988442, “University of Dundee, Small-Polar-MMV Screening Library” (2021)
For some assays here: Measured potencies and affinities stand elsewhere.

Key:
Parameters in all cases: scale not given: direction of the effect not stated beside the values
[1] = target: Protein translocase subunit SecA (Escherichia coli (strain K12)) (UniProt P10408); experiment: Assay to Identify E. coli SecA ATPase Inhibitors; assay type: functional; conditions: 30 µM
[2] = target: T1, Ubiquitin-activating enzyme e1, putative (Leishmania donovani (strain BPK282A1)) (UniProt E9BSI1); experiment: Leishmania donovani Ubiquitin Activating Enzyme (LdE1); assay type: functional; conditions: 30 µM
T1 sequence (whole entry): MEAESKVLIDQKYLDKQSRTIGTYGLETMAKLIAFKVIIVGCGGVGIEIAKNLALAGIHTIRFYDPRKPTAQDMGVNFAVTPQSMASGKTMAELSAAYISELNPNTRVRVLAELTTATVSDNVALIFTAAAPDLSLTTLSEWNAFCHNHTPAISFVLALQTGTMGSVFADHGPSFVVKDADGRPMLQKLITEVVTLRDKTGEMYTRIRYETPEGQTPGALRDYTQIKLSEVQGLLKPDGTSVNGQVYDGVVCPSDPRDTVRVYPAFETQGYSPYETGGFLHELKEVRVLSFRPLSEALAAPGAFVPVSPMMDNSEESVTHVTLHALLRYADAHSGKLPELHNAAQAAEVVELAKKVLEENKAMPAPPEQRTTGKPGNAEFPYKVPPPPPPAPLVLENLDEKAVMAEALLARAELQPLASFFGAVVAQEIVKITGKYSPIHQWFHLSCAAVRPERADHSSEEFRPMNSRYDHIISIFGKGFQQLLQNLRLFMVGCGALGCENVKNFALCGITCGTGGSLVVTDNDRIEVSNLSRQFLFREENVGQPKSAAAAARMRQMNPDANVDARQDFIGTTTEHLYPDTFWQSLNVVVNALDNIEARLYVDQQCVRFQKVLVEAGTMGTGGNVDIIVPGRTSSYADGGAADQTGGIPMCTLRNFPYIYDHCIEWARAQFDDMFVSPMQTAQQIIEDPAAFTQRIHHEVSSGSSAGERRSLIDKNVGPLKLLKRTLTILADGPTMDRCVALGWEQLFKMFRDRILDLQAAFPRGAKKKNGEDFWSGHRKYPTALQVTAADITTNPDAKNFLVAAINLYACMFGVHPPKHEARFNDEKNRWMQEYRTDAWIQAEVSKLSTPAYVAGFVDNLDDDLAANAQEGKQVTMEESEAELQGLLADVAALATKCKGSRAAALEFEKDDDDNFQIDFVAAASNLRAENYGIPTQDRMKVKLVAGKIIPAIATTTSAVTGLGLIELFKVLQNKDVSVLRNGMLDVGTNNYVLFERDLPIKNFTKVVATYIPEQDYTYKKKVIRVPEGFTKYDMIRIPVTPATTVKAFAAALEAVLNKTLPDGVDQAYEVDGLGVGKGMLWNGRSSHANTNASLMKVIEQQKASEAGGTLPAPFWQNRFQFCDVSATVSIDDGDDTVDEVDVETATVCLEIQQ

[3] = target: AMP-activated protein kinase, AMPK (Homo sapiens) (UniProt P54646+O43741+P54619+Q9UGJ0+Q9Y478+Q13131+Q9UGI9); experiment: AMP-dependent Kinase enzyme assay. An in vitro enzyme assay that detects ADP turnover that is directly proportional to AMPK activity. This uses naive AMPK that is activated during the assay with MK-8722; assay type: functional; conditions: 30 µM
[4] = target: Sialic acid-binding Ig-like lectin 9 (Homo sapiens) (UniProt Q9Y336); experiment: Hs-Siglec9 ALPHAscreen SOP 20170721; conditions: 10 µM
Trypanosoma cruzi = experiment: Trypanosoma cruzi phosphomannomutase and mannose-1-phosphate guanylyltransferase assay; assay type: functional; conditions: 10 µM
[5] = target: T2, Arginase-2, mitochondrial (Homo sapiens) (UniProt P78540); experiment: in vitro enzyme assay to detect the production of urea directly proportional to the activity of Arginase II; assay type: functional; conditions: 33.3 µM; note: in the data most compounds retested in dose-response had high values
T2 sequence (whole entry): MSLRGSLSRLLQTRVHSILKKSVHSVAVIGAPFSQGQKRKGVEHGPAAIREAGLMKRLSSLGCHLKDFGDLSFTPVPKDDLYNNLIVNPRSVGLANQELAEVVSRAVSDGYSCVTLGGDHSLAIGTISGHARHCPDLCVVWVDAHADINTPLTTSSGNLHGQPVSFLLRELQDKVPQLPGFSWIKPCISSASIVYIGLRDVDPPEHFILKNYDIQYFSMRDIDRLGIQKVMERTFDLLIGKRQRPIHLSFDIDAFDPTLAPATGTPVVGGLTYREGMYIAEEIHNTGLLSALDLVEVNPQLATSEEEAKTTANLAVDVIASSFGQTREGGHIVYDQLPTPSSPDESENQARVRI

[6] = target: T3, Proteasome subunit beta (Trypanosoma cruzi) (UniProt O96673); experiment: Trypanosoma cruzi proteasome chymotrypsin-like activity (TcProtChymo) assay.; note: in the data most compounds retested in dose-response had high values; assay type: functional; conditions: 9.37 µM
T3 sequence (whole entry): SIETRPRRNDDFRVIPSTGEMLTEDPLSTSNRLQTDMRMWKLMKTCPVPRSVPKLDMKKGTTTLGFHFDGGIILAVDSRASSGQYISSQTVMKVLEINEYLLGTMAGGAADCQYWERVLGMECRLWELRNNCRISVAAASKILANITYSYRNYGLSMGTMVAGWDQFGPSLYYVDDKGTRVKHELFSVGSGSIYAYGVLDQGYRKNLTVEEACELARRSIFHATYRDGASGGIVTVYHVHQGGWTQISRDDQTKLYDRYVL

Homo sapiens = organism: Homo sapiens; experiment: To identify inhibition of the IFN signalling (Jak-Stat) pathway via expression of an eGFP reporter gene under the control of an IFN-stimulated response element (ISRE) containing MxA promoter.; assay type: functional; conditions: 30 µM
[7] = target: T4, Tyrosyl-tRNA synthetase, putative (Trypanosoma cruzi (strain CL Brener)) (UniProt Q4DSP6); experiment: Trypanosoma cruzi tyrosyl tRNA synthetase (TcYRS) _High Tyrosine SOP; assay type: functional; conditions: 30 µM; note: in the data most compounds retested in dose-response had high values
T4 sequence (whole entry): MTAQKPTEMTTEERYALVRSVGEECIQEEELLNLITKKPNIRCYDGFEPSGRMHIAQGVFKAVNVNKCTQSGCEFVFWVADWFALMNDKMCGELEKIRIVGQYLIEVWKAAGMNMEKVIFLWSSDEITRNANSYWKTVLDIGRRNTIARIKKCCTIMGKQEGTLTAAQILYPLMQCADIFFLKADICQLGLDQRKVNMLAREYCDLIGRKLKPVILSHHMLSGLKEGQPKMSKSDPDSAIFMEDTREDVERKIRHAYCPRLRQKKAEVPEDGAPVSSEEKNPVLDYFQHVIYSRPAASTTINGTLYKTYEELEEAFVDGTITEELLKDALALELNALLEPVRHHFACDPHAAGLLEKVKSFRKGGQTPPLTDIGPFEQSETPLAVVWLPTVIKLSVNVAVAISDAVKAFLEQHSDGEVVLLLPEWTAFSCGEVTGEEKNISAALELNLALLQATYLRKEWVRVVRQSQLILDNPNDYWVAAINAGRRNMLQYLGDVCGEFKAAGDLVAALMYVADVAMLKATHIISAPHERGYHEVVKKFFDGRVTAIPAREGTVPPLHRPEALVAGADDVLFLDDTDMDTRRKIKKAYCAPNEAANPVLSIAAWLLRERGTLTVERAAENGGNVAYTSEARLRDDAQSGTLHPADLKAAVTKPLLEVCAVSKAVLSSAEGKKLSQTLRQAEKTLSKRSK

[8] = target: T4, Tyrosyl-tRNA synthetase, putative (Trypanosoma cruzi (strain CL Brener)); experiment: Trypanosoma cruzi tyrosyl tRNA synthetase (TcYRS) SOP; assay type: functional; conditions: 30 µM
[9] = target: Chromo domain-containing protein 1 (Saccharomyces cerevisiae (strain ATCC 204508 / S288c) (Baker's yeast)) (UniProt P32657); experiment: ScCHD-1 Enzyme Inhibition Assay; assay type: functional; conditions: 30 µM; note: in the data most compounds retested in dose-response had high values
Chain of Chromo domain-containing protein 1 (Saccharomyces cerevisiae (strain ATCC 204508 / S288c) (Baker's yeast)) (P32657 whole entry, the tested form may be a part): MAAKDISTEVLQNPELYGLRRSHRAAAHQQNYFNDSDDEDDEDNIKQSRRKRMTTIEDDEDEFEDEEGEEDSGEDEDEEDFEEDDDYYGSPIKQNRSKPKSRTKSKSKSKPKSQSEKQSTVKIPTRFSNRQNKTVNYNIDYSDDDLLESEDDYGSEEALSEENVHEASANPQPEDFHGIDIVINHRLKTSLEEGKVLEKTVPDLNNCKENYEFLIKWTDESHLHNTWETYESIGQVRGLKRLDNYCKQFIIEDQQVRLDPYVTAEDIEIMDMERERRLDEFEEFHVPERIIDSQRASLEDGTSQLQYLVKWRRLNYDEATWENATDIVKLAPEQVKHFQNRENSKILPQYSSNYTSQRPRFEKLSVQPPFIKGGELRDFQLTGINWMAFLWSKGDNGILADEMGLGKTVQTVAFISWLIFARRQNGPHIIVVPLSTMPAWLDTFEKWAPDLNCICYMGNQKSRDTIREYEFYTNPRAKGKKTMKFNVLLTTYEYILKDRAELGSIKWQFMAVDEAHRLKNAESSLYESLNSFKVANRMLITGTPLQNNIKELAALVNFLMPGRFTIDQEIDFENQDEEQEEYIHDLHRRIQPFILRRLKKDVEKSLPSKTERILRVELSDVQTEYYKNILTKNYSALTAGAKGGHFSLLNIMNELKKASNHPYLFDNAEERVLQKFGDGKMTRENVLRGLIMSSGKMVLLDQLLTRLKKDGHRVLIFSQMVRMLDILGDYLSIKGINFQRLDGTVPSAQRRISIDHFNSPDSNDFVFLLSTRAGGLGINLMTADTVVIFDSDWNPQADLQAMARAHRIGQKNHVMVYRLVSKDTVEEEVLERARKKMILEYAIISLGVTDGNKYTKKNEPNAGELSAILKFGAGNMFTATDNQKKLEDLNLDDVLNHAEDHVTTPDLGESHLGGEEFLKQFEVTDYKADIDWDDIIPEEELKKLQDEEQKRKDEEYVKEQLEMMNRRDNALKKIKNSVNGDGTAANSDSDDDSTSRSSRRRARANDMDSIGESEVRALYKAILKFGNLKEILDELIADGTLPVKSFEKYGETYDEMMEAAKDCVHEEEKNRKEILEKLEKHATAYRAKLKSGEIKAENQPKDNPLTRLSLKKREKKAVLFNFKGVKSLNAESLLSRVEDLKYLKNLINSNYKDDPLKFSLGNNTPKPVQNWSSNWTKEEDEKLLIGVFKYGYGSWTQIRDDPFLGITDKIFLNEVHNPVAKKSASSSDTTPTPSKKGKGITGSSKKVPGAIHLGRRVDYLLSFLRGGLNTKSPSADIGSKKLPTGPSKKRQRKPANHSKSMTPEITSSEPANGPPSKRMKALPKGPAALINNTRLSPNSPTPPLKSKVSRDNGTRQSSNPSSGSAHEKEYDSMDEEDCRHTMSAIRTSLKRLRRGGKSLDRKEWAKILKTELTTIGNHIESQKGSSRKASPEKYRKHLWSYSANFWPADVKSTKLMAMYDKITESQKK

Chain of Sialic acid-binding Ig-like lectin 9 (Homo sapiens) (Q9Y336 whole entry): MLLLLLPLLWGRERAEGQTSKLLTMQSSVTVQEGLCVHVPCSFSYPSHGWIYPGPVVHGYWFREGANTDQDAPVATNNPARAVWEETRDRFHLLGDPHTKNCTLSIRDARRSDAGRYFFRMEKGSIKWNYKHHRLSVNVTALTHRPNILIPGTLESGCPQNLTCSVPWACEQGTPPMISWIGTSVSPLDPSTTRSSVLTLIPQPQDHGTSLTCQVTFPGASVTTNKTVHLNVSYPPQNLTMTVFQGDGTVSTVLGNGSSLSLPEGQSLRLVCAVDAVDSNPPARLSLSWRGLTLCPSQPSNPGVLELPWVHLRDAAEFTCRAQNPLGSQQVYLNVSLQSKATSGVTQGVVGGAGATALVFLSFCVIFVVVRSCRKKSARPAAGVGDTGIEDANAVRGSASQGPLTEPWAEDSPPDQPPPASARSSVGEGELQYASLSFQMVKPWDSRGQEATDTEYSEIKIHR
Chain of Protein translocase subunit SecA (Escherichia coli (strain K12)) (P10408 whole entry): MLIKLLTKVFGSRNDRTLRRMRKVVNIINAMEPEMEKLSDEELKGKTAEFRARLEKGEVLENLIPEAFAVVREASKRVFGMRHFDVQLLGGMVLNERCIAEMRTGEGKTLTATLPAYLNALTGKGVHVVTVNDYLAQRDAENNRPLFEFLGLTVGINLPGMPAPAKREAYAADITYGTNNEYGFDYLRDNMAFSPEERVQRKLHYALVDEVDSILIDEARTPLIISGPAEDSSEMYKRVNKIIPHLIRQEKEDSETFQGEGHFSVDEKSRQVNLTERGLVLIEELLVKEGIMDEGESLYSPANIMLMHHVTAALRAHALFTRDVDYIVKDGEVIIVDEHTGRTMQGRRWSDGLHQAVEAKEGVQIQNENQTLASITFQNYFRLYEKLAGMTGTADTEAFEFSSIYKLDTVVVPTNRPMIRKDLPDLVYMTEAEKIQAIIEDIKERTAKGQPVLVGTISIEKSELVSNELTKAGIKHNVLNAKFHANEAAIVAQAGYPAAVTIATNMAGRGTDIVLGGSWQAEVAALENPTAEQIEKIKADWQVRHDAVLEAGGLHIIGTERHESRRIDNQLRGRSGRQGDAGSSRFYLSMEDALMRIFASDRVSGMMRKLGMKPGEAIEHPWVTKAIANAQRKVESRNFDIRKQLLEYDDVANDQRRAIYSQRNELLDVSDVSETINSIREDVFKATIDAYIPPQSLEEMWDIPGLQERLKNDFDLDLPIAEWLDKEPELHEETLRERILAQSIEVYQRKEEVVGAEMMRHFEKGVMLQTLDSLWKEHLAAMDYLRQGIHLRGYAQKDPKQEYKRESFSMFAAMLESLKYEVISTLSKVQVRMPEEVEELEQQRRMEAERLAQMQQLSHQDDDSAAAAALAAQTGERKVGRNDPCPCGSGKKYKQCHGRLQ

| Compound | Percent Effect [1] [%] | Percent Effect [2] [%] | Percent Effect [3] [%] | Percent Effect [4] [%] | Percent Effect (Trypanosoma cruzi) [%] | Percent Effect [5] [%] | Percent Effect [6] [%] | Percent Effect (Homo sapiens) [%] | Percent Effect [7] [%] | Percent Effect [8] [%] | Percent Effect [9] [%] |
| --- | --- | --- | --- | --- | --- | --- | --- | --- | --- | --- | --- |
| Cc1csc(CN2CC[C@H]3C[C@H](c4nnc(C)[nH]4)O[C@@H]3C2)n1 | 1.54 | 16.4 | 0.599 | 0.797 | -0.397 | 2.4 | 9.33 | 17.3 | 3.12 | -102 | -5.22 |
| Cn1ccc(C(=O)NC2CCC23CCN(Cc2cccnc2)CC3)c1 (configuration not stated) | -1.54 | 2.74 | 5.78 | 0.617 | 0 | 0.399 | 5.39 | 2.32 | -1.04 | -3.7 | 0.517 |
| COCC1CN(C(=O)COc2ccccc2)Cc2cn(C)nc21 (configuration not stated) | 1.54 | -2.6 | 1.75 | 4.23 | -2.27 | -8.39 | 1.39 | 9.62 | -5.29 | -1.28 | -6.88 |
| O=C1CCC2(CCN(Cc3nccs3)CC2)N1Cc1ccccc1 | -0.659 | 5.33 | 5.45 | 1.02 | -5.91 | 3.03 | 10.8 | 5.84 | 5.32 | 11.5 | -0.585 |
| Cc1ncsc1C(=O)NC1CCN(Cc2ccc(C#N)cc2)CC1 | -4.4 | 18.2 | 0.609 | 12.4 | 1.12 | -2.49 | 5.74 | 32.5 | 3.88 | 12.2 | -7.46 |
| Cc1ccccc1CN1CCN(Cc2nccn2C)CC1 | -3.45 | 5.41 | -4.75 | 4.96 | -3.3 | -1.6 | 0.36 | 16.1 | 3.45 | 3.7 | -1.25 |
| CCNc1cc2c(nn1)CCN(C(=O)Cc1c(C)noc1C)C2 | -9.15 | 7.89 | 9.72 | 1.08 | -5.51 | 0.719 | 3.47 | 6.32 | 0.493 | 1.24 | 3.07 |
| COCC1CCN(C(=O)c2cccc(S(=O)(=O)NC3CCCC3)c2)C1 (configuration not stated) | 1.68 | 16.2 | -0.427 | 10.5 | 1.66 | 10.2 | 17.4 | 13.5 | 5.38 | 21 | -13.4 |
| CCc1nc(C2CCCN(C(=O)c3cn(C)nc3C)C2)no1 (configuration not stated) | -2.94 | 5.41 | -8.22 | 13.8 | 7.89 | 0.185 | 5.57 | 9 | 3.96 | 13.4 | 65.5 |
| Cc1cnn(C2CN(Cc3nc(-c4ccco4)no3)C2)c1 | -7.03 | 13 | 26.4 | 11.1 | 0.374 | -0.356 | 5.41 | 10.2 | 10.7 | 19.5 | -2.84 |
| CN1CC[C@H](c2ccccc2)[C@@H]2[C@H]1CCCCN2C(=O)c1cnccn1 | -2.95 | -4.05 | 7.03 | 1.21 | 3.75 | -5.34 | 10.8 | 3.3 | 4.3 | 3.9 | -14 |
| Fc1ccc(CN2CCCC(Cn3cncn3)C2)c2ncccc12 (configuration not stated) | -5.33 | 5.2 | -0.904 | 8.63 | 1.67 | -1.38 | 12.2 | -1.67 | 5.38 | 11.1 | 1.09 |
| CCCS(=O)(=O)N1CCN(c2cc(-n3cnc(C)c3C)nc(C)n2)CC1 | -2.71 | 0 | 2.33 | -0.358 | -3.25 | 9.65 | 3.16 | -2.89 | 1.07 | -3.7 | 2.9 |
| CS(=O)(=O)NCC(=O)N1CCCC1c1noc(C2CC2)n1 (configuration not stated) | -3.88 | 16 | -6.02 | 25.8 | 4.19 | 41.1 | 5.58 | 0.475 | 4.92 | 13.6 | -6.99 |
| Cc1ncsc1C(=O)NCCOc1ncc(Cl)cc1Cl | -6.27 | 5.41 | 1.84 | 0.223 | 0.977 | 4.17 | 11.1 | 25.4 | 10.9 | 11 | -5.96 |
| CCCC(Nc1c(C#N)c(=O)n(C)c(=O)n1C)c1ccc(F)cc1F (configuration not stated) | -5.68 | 10.1 | 0.965 | 11 | 5.19 | 4.18 | 0.573 | 1.79 | 7.39 | 13.9 | -4.28 |
| CCN(Cc1ccc2c(c1)OCCO2)C(=O)NC(C)Cn1ccnc1 (configuration not stated) | -0.244 | 23.4 | -1.99 | -9.3 | -9.74 | 3.56 | 10.8 | 19.8 | 3.88 | 9.76 | -7.71 |
| Cc1noc([C@@H]2CCCN2C(=O)C2CCN(C(=O)C3CCC3)CC2)n1 | -2.73 | 5.48 | 27.2 | -1.91 | -6.27 | 0.909 | 11.7 | 27.9 | 0 | 5 | 98.2 |
| O=C(CCc1cccnc1)N1CCCC(n2cncn2)C1 (configuration not stated) | -2.09 | 0 | 4.67 | 4.06 | 2.74 | 0.76 | -1.23 | -1.71 | 2.46 | -1.27 | -1.28 |
| COc1ccc(CC(=O)N2CCCCC2Cn2cccn2)cc1OC (configuration not stated) | -5.85 | 7.89 | 1.89 | 0.458 | 0.682 | -11.8 | 6.81 | 5.15 | 0 | 10.4 | -1.27 |
| Cc1nc(NCCc2ccc(Cl)cc2)cc(C(=O)N2CCCCC2)n1 | -1.97 | 7.79 | 7.85 | -0.26 | -8.16 | -16.6 | 22.6 | 10.8 | 0 | 1.24 | -2.69 |
| Cc1cc(NC(=O)NCC(C)O)n(C)n1 (configuration not stated) | -5.54 | 10.5 | -8.37 | 7.06 | 5.64 | 0 | 12.2 | -5.12 | 2.45 | 12.2 | -14.2 |
